# According to PubChem BioAssay (NCATS):
# Inconclusive results are not listed. Where a call stands in place of a potency, no number is given. The source made the active and inactive calls. Unless noted, calls come from the whole dose curve; as a rule, active = well fitted curve in the direction sought with a large enough effect; inconclusive = small, poorly fitted or top-dose-only effect, or another doubt; inactive = no such curve, though single readings can be large; an effect the other way counts as inactive or inconclusive.
# Legend:
# [1] = qHTS for Inhibitors of the Functional Ribonucleoprotein Complex (vRNP) of Lassa (LASV) Arenavirus: LASV Primary Screen - GLuc reporter signal (AID 1347082; calls by dose curve; tested in HEK293 reporter line; note: series mostly up to about 57 µM; nearly all actives have a fitted effect of over 60% in size)
# [2] = qHTS for Inhibitors of the Functional Ribonucleoprotein Complex (vRNP) of Lassa (LASV) Arenavirus: Viability assay - alamar blue signal for LASV Primary Screen (AID 1347083; calls by dose curve; tested in HEK293 reporter line; note: series mostly up to about 57 µM; nearly all actives have a fitted effect of over 80% in size)
# [3] = qHTS for Inhibitors of the Functional Ribonucleoprotein Complex (vRNP) of Lymphocytic Choriomeningitis Arenaviruses (LCMV): Viability assay - alamar blue signal for LCMV Primary Screen (AID 1347085; calls by dose curve; tested in HEK293 reporter line; note: series mostly up to about 57 µM; nearly all actives have a fitted effect of over 80% in size)
# [4] = target: Nucleoprotein (Lymphocytic choriomeningitis virus (strain Armstrong)) (UniProt P09992); assay: qHTS for Inhibitors of the Functional Ribonucleoprotein Complex (vRNP) of Lymphocytic Choriomeningitis Arenaviruses (LCMV): LCMV Primary Screen - GLuc reporter signal (AID 1347086; calls by dose curve; note: series mostly up to about 57 µM; nearly all actives have a fitted effect of over 70% in size)
# Nucleoprotein (Lymphocytic choriomeningitis virus (strain Armstrong)), sequence (P09992 whole entry, looked up): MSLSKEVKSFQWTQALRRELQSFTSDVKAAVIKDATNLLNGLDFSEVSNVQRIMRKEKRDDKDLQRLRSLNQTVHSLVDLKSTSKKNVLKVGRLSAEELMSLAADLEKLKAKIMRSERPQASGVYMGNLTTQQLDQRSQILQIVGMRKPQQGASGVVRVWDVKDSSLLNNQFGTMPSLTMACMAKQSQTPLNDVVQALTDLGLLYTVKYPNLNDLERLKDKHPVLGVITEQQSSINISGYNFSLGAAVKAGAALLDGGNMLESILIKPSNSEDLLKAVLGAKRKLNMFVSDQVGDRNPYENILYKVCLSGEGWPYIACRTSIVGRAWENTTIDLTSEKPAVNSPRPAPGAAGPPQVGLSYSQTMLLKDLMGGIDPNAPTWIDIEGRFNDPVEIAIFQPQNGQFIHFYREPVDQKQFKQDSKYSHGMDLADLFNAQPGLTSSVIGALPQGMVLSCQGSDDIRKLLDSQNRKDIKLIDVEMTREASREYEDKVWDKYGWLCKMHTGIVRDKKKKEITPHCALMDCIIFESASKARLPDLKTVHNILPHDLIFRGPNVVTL
# [5] = qHTS of pediatric cancer cell lines to identify multiple opportunities for drug repurposing: Primary screen for TC32 cells (AID 1347089); note: nearly all actives have a fitted effect of over 60% in size; note: potency is the fitted concentration of half-maximal effect
# In short: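 Measured quantity: luminescence from CellTiter-Glo, reflecting metabolically active TC32 cells following 48 h of compound. Curves came straight from multi-point titrations, with 8 or 11 points in primary and 11 in confirmatory screening.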
# [6] = qHTS of pediatric cancer cell lines to identify multiple opportunities for drug repurposing: Primary screen for DAOY cells (AID 1347090); note: nearly all actives have a fitted effect of over 55% in size; note: potency is the fitted concentration of half-maximal effect
# In short: (§1)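 Viability measured as metabolically active cells via CellTiter-Glo luminescence following 48 hours of compound exposure, 11-point dilutions in confirmatory testing. 500-1,000 cells/well plated 5 hours before dosing; controls were DMSO and 2.3 µM bortezomib.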
# [7] = qHTS of pediatric cancer cell lines to identify multiple opportunities for drug repurposing: Primary screen for SJ-GBM2 cells (AID 1347091); note: potency is the fitted concentration of half-maximal effect
# In short: as §1
# [8] = qHTS of pediatric cancer cell lines to identify multiple opportunities for drug repurposing: Primary screen for A673 cells (AID 1347092); note: nearly all actives have a fitted effect of over 45% in size; note: potency is the fitted concentration of half-maximal effect
# In short: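 Cells are plated, rested 5 h, dosed by pintool, incubated 48 h, then lysed with CellTiter-Glo and read by luminescence. DMSO is the neutral control; bortezomib at 2.3 uM final is the positive control.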
# [9] = qHTS of pediatric cancer cell lines to identify multiple opportunities for drug repurposing: Primary screen for SK-N-MC cells (AID 1347093); note: potency is the fitted concentration of half-maximal effect
# In short: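 Metabolically active cells were quantified by ATP-dependent luminescence (CellTiter-Glo, 15 min at room temperature) following 48 h treatment. Cells had been plated at 500-1,000 per well and settled for 5 h beforehand.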
Structure (SMILES),Potency [1],Potency [2],Potency [3],Potency [4],Potency [5],Potency [6],Potency [7],Potency [8],Potency [9]
CCN1CCCC1CNC(=O)C(O)(c1ccccc1)c1ccccc1 (stereo not drawn),inactive,inactive,inactive,inactive,inactive,inactive,inactive,inactive,inactive
Cc1ncc2n1-c1ccc(Cl)cc1C(c1ccccc1F)=NC2,inactive,inactive,inactive,inactive,inactive,inactive,inactive,inactive,inactive
c1cc2c(c(N3CCNCC3)c1)OCCO2,inactive,inactive,inactive,inactive,inactive,inactive,inactive,inactive,inactive
C[C@H]1CNCCc2ccc(Cl)cc21,inactive,inactive,inactive,inactive,inactive,inactive,inactive,inactive,inactive
COP(=O)(OC)C(O)C(Cl)(Cl)Cl (stereo not drawn),inactive,inactive,inactive,inactive,inactive,inactive,inactive,inactive,inactive
COc1cc(C[C@@H](C)N)c(OC)cc1Br,inactive,inactive,inactive,inactive,inactive,inactive,inactive,inactive,inactive
COc1cc(C[C@@H](C)N)c(OC)cc1C,inactive,inactive,inactive,inactive,inactive,inactive,inactive,inactive,inactive
CCOP(=S)(OCC)O/N=C(\C#N)c1ccccc1,inactive,inactive,inactive,inactive,inactive,inactive,inactive,inactive,inactive
C[C@@H]1CN(C2CCC(C#N)(c3ccc(F)cc3)CC2)CC[C@]1(C(=O)O)c1ccccc1 (stereo partly drawn),inactive,inactive,inactive,inactive,inactive,inactive,inactive,inactive,inactive
CCCCC1C(=O)NC(=O)N(C2CCCCC2)C1=O (stereo not drawn),inactive,inactive,inactive,inactive,inactive,inactive,inactive,inactive,inactive
CCN(CC)CCOC(=O)C(C)(c1ccccc1)c1ccccc1,inactive,inactive,inactive,inactive,inactive,inactive,inactive,inactive,inactive
C[C@@H]1O[C@@H](O[C@@H]2C=C3CC[C@@H]4[C@H](CC[C@]5(C)[C@@H](c6ccc(=O)oc6)CC[C@]45O)[C@@]3(C)CC2)[C@H](O)[C@H](O)[C@H]1O,inactive,inactive,inactive,inactive,3.3 nM (active),2.1 nM (active),6.7 nM (active),2.7 nM (active),1 nM (active)
CCCC[N+]1(C)[C@@H]2CC(OC(=O)[C@H](CO)c3ccccc3)C[C@H]1[C@@H]1O[C@@H]12 (stereo partly drawn),inactive,inactive,inactive,inactive,inactive,inactive,inactive,inactive,inactive
CCS(=O)(=O)C(C)(C)S(=O)(=O)CC,inactive,inactive,inactive,inactive,inactive,inactive,inactive,inactive,inactive
CCC1(c2ccccc2)CCC(=O)NC1=O (stereo not drawn),inactive,inactive,inactive,inactive,inactive,inactive,inactive,inactive,inactive
C1CN2CCC1CC2,inactive,inactive,inactive,inactive,inactive,inactive,inactive,inactive,inactive
O=c1n(Cl)c(=O)n(Cl)c(=O)n1Cl,inactive,inactive,inactive,inactive,inactive,inactive,inactive,inactive,inactive
CC1=C2[C@H]3OC(=O)[C@@H](C)[C@@H]3CC[C@@]2(C)C=CC1=O,inactive,inactive,inactive,inactive,inactive,inactive,inactive,inactive,inactive
C[N+]1(CCC(C(N)=O)(c2ccccc2)c2ccccc2)CCCCC1,inactive,inactive,inactive,inactive,inactive,inactive,inactive,inactive,inactive
C[C@]12CC[C@H]3[C@@H](CCC4=CC(=O)CC[C@@]43C)[C@@H]1CC[C@@H]2C(=O)O,inactive,inactive,inactive,inactive,inactive,inactive,inactive,inactive,inactive
O=C(O)Cc1ccccc1,inactive,inactive,inactive,inactive,inactive,inactive,–,inactive,–
CC(CC(C(N)=O)(c1ccccc1)c1ccccc1)N(C)C (stereo not drawn),inactive,inactive,inactive,inactive,inactive,inactive,–,inactive,inactive
O=C(O)CCCCCCNC1c2ccccc2CCc2ccccc21,inactive,inactive,inactive,inactive,inactive,inactive,–,inactive,inactive
